# Values without a mark were called inactive. Inconclusive results are not listed. Calls of active or inactive are those of the source. Unless noted, calls follow the shape of the dose curve; as a rule, active = well fitted curve in the direction sought with a large enough effect; inconclusive = small, poorly fitted or top-dose-only effect, or another doubt; inactive = no such curve, though single readings can be large; an effect the other way counts as inactive or inconclusive.
# Experiments:
# [1] = AP1 Signaling Pathway (AID 357; active = well fitted curve in either direction with a large enough effect, not every such curve was filed as active;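 also: ME-180 reporter cells stimulated with EGF at its EC50 level; % is scaled to controls: 0 for no effect and ±100 for the full control effect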); conditions: ME-180 AP-1-bla reporter, EGF-induced, beta-lactamase ratio, 5 h; at 7.69 µM (top of the series) unless noted
# Method in brief: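 In this screen, ME-180 cells in Opti-MEM with 0.5% dialyzed FBS received EC50 EGF and compound titrations for 5 h. AP-1 reporter beta-lactamase was detected via CCF4 ratio, giving AC50 for positive and negative modulators.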
# [2] = biological target: Cytochrome P450 1A2 (Homo sapiens) (UniProt P05177); test: p450-cyp1a2 (AID 410; calls by dose curve; also: potency is read from the fitted curve at half-maximal effect)
# Chain of Cytochrome P450 1A2 (Homo sapiens) (P05177 whole entry, looked up): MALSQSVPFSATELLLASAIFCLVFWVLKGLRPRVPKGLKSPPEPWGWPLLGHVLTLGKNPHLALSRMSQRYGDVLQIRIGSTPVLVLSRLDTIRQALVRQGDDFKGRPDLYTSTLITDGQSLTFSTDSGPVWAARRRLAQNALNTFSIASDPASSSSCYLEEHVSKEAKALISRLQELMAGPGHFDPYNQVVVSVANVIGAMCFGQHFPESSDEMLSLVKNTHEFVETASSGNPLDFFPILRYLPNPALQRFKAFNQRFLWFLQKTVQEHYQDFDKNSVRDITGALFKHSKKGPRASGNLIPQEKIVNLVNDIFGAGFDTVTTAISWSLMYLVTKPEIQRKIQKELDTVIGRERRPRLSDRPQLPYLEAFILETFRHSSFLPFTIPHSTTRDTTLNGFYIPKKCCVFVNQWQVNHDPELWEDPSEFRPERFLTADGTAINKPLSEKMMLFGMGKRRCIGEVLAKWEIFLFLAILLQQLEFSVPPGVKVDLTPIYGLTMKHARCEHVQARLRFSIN
# Method in brief: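 20nM CYP1A2, 100uM Luciferin-ME (=Km), 100mM KPO4; cpd 10 min RT; +NADPH regen, 60 min RT; stop/detect 20 min; luminescence. Normalized to furafylline 57 uM = full inhibition.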
# [3] = NFAT Signaling Pathway (AID 444; active = well fitted curve in either direction with a large enough effect, not every such curve was filed as active;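 also: carbachol stimulus at about its EC50 of 1 µM final; % is scaled to controls: 0 for no effect and ±100 for the full control effect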); conditions: Jurkat NFAT-bla M1, carbachol, beta-lactamase ratio, 5 h; at 7.69 µM (top of the series) unless noted
# Method in brief: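 Jurkat cells carrying an NFAT-driven β-lactamase reporter and co-transfected muscarinic M1 receptor were treated with compound plus carbachol (1 uM final, an EC50 level) for 5 h at 37 °C. CCF4 loading followed for 1 h at RT; 460/530 nm ratio gave %activity.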
# [4] = Stat Signaling Pathway (AID 446; active = well fitted curve in either direction with a large enough effect, not every such curve was filed as active;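 also: ME-180 cervical cancer cells given 40 pM IL-6 alongside compound; SIE-controlled beta-lactamase reporter measured as 460/530 nm FRET emission ratio; % is scaled to controls: 0 for no effect and ±100 for the full control effect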); conditions: ME-180 SIE beta-lactamase reporter, IL-6 stimulated, 5 h; at 7.69 µM (top of the series) unless noted
# Method in brief: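 Normalization used AC90 stimulation (300 pM IL-6) and AC90 inhibition (125 nM pan-JAK inhibitor at 40 pM IL-6). The underlying signal is SIE-driven beta-lactamase in ME-180 cells after 5 h IL-6 exposure with compound.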
# [5] = biological target: Glucocorticoid receptor (Homo sapiens) (UniProt P04150); test: GR-GFP Redistribution (AID 450;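 active = compounds whose dose series gives a full or clear partial fitted curve of increased nuclear translocation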; also: potency is read from the fitted curve at half-maximal effect); conditions: U2OS GR-GFP nuclear translocation, laser cytometry, 2 h
# Chain of Glucocorticoid receptor (Homo sapiens) (P04150 whole entry, looked up, the tested form may be a part): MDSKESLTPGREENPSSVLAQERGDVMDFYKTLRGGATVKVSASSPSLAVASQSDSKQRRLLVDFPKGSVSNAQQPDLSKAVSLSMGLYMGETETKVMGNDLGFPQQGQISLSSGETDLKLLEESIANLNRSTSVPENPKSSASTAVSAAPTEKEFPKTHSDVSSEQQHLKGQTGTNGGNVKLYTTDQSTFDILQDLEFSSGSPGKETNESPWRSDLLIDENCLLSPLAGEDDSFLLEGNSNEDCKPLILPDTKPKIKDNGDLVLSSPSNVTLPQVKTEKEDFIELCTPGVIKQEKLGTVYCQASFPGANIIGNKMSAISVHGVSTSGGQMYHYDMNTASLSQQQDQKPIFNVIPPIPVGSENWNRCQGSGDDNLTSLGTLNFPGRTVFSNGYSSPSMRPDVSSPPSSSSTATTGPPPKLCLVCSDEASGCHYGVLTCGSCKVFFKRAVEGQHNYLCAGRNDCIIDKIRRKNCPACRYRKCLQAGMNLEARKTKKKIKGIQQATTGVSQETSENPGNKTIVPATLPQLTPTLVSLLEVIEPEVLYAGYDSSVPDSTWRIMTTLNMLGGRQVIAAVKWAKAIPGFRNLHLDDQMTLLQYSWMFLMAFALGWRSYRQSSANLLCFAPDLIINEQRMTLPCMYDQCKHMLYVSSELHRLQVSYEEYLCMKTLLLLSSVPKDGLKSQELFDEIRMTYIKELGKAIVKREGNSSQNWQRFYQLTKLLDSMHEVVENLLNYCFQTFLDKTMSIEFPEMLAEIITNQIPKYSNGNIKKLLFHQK
# [6] = biological target: Glucocorticoid receptor (Homo sapiens) (UniProt P04150); test: GR-EFC Redistribution (AID 451; calls by dose curve; also: potency is read from the fitted curve at half-maximal effect); conditions: CHO-K1 GR-EFC translocation, beta-gal luminescence, 2 h
# Method in brief: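 CHO-K1 cells stably expressing nuclear-localized β-gal enzyme acceptor and GR fused C-terminally to the enzyme donor fragment; ligand-driven nuclear translocation restores β-gal by complementation. Compounds titrated up to 46 uM final, 2 h at 37 °C; luminescence read.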
# [7] = biological target: Mitogen-activated protein kinase 10 (Mus musculus) (UniProt Q61831); test: JNK3 AlphaScreen Assay (AID 530; active = well fitted curve in either direction with a large enough effect, not every such curve was filed as active;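 also: kinase came from lysate of stimulated human HepG2 cells; signal reports phosphorylation of biotinylated GST-cJun 1-79 at Ser73 with 10 µM ATP; % is scaled to controls: 0 for no effect and ±100 for the full control effect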)
# Method in brief: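 Biotinylated GST-cJun(1-79) served as substrate for JNK3 in HepG2 lysates stimulated with IL-1beta and TNF-alpha. ATP was 10 uM final, pH 7.6. Ser73 phosphorylation was quantified by AlphaScreen (680 nm excitation).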
# [8] = biological target: Cytochrome P450 3A4 (Homo sapiens) (UniProt P08684); test: qHTS Assay for Inhibitors and Substrates of Cytochrome P450 3A4 (AID 884); also: potency is read from the fitted curve at half-maximal effect; nearly all actives have a fitted effect of over 50% in size
# Chain of Cytochrome P450 3A4 (Homo sapiens) (P08684 whole entry, looked up): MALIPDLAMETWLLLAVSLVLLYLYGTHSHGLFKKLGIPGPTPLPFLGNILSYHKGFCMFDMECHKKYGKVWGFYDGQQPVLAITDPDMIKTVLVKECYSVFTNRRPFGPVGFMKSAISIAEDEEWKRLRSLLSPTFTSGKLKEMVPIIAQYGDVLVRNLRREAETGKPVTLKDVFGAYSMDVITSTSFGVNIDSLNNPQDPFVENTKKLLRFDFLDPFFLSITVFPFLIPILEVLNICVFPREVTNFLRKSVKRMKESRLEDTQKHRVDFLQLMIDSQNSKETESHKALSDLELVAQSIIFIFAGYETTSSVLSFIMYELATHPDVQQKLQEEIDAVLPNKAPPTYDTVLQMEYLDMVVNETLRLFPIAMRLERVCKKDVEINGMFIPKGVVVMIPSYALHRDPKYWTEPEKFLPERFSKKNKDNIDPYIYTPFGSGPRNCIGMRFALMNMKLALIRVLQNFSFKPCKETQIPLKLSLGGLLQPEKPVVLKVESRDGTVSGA
# Method in brief: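 Luminescent readout of luciferin produced by CYP3A4 (20 nM) dealkylation of Luciferin-PPXE, 25 uM (its KM). NADPH-driven reaction ran 60 min at RT after 10 min compound preincubation; data scaled to 57 uM ketoconazole as 100% inhibition.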
# [9] = biological target: Cytochrome P450 3A4 (Homo sapiens) (UniProt P08684); test: qHTS Assay for Activators of Cytochrome P450 3A4 (AID 885); also: nearly all actives have a fitted effect of over 65% in size
# Method in brief: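 Human CYP3A4 dealkylates Luciferin-PPXE to luciferin, which luciferase detection converts to light. Substrate was at its KM (25uM), buffer 200mM KPO4, reaction 60 min at RT.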
# [10] = biological target: Dual specificity protein kinase CLK4 (Homo sapiens) (UniProt Q9HAZ1); test: qHTS Assay for Inhibitors of CDC-like Kinase 4 (Kinase-Glo Assay) (AID 1770); also: nearly all actives have a fitted effect of over 65% in size; also: potency is read from the fitted curve at half-maximal effect
# Chain of Dual specificity protein kinase CLK4 (Homo sapiens) (Q9HAZ1 whole entry, looked up): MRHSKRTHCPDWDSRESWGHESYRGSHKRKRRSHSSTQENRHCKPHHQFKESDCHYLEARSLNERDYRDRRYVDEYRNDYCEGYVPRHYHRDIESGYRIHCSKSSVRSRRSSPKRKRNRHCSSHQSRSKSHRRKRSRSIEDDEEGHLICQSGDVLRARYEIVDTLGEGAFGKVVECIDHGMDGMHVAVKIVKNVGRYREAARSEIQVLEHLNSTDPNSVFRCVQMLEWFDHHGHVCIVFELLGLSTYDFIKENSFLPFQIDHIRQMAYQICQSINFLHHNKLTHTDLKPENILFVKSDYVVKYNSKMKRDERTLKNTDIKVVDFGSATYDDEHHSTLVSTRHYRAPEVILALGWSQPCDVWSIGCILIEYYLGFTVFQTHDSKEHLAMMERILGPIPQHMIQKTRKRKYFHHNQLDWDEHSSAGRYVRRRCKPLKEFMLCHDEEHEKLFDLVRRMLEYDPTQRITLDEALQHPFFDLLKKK
# Method in brief: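 Clk4 25 nM, RS peptide 100 uM, ATP 1 uM, pH 7.5 Tris, 10 mM MgCl2, 2.5 mM DTT; 4.5 h RT; ATP depletion read by Kinase-Glo luminescence.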
# [11] = biological target: Dual specificity protein kinase CLK4 (Homo sapiens) (UniProt Q9HAZ1); test: qHTS Assay for Inhibitors of CDC-like Kinase 4 (ADP-FP Assay) (AID 1795);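 also: recombinant human CLK4 phosphorylating RS repeat peptide at 1 µM ATP; % is scaled to controls: 0 for no effect and ±100 for the full control effect; nearly all actives have a fitted effect of over 60% in size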
# Method in brief: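 Kinase activity was followed as ADP output, converted from fluorescence polarization with a calibration curve. Reactions ran one hour at low ATP (1 uM) with RS peptide substrate.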
# [12] = biological target: Ubiquitin carboxyl-terminal hydrolase 1 (Homo sapiens) (UniProt O94782); test: Inhibitors of USP1/UAF1: Pilot qHTS (AID 504865);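 also: rhodamine fluorescence freed from ubiquitin-rhodamine substrate followed over time; top concentration of the series differs between compounds; % is scaled to controls: 0 for no effect and ±100 for the full control effect; nearly all actives have a fitted effect of over 35% in size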
# Chain of Ubiquitin carboxyl-terminal hydrolase 1 (Homo sapiens) (O94782 whole entry, looked up): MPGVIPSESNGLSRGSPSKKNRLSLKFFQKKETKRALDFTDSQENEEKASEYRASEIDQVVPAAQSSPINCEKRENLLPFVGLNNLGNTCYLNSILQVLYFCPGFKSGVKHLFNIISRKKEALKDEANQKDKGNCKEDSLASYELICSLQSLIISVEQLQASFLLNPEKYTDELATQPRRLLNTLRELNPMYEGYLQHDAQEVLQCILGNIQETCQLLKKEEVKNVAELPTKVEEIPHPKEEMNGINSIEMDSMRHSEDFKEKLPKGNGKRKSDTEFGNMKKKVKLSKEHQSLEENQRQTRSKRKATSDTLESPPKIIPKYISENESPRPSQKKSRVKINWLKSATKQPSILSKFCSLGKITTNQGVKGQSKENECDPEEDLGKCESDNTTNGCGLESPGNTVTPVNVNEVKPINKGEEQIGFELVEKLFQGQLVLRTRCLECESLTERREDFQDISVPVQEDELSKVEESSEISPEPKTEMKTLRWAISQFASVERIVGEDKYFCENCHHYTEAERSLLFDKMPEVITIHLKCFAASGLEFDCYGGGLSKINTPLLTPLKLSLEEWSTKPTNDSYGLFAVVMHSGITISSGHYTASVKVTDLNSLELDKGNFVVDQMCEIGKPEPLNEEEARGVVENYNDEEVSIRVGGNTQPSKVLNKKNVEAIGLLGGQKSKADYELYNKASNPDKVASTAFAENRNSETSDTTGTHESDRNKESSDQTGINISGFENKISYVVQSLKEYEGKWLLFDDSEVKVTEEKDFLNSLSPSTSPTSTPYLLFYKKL
# Method in brief: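 Enzyme-free wells gave the negative control, while test wells held 1nM USP1/UAF1 preincubated with compound for 15 min at room temperature. Ub-Rho at 150nM final started the reaction, and fluorescence at 480/540 nm was recorded kinetically.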
# [13] = Primary qHTS for small molecule stabilizers of the endoplasmic reticulum resident proteome: Secreted ER Calcium Modulated Protein (SERCaMP) assay (AID 1508630); also: % is scaled to controls: 0 for no effect and ±100 for the full control effect
# Method in brief: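 The SH-SY5Y reporter protocol was run at 3 concentrations up to 38.3 uM (primary) or 11 concentrations (follow-up): 16 h compound, 100 nM thapsigargin for 4 h, then extracellular luciferase luminescence.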
# [14] = biological target: Lysosomal acid glucosylceramidase (Homo sapiens) (UniProt P04062); test: Glucocerebrosidase-p2 (AID 348; in the data active = potency below about 10 µM; also: potency is read from the fitted curve at half-maximal effect); conditions: purified GBA, blue fluorogenic substrate, 40 min
# Chain of Lysosomal acid glucosylceramidase (Homo sapiens) (P04062 whole entry, looked up): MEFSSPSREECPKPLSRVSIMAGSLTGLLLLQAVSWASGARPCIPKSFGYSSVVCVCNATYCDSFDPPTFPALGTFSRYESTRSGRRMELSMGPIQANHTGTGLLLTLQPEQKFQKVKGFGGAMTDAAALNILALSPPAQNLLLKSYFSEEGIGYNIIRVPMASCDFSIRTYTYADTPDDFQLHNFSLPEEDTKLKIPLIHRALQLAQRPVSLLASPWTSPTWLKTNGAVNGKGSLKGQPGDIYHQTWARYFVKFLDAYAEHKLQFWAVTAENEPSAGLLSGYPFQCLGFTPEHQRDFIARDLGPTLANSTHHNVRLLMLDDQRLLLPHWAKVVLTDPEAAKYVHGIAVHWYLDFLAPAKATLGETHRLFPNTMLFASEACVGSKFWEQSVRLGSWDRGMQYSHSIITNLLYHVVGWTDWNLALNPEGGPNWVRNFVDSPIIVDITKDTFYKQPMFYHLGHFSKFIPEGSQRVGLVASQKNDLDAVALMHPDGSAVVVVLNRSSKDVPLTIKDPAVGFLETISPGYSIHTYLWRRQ
# Method in brief: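 Normal human glucocerebrosidase (0.2 nM) with blue fluorogenic substrate (80 uM final) in citrate/phosphate pH 5.9 with 10mM sodium taurocholate, 0.01% tween-20; 40 min RT, NaOH/glycine stop; fluorescence Ex 365/Em 440; AC50 from a titration from 0.6 nM upwards.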
# [15] = biological target: 3',5'-cyclic-AMP phosphodiesterase 4B (Homo sapiens) (UniProt Q07343); test: qHTS Assay for Inhibitors of PDE-IV (AID 607; active = well fitted activation curve with a large enough effect in the main read-out, with a control signal flat, not every such curve was filed as active; also: % of control where 0% means no effect)
# Chain of 3',5'-cyclic-AMP phosphodiesterase 4B (Homo sapiens) (Q07343 whole entry, looked up): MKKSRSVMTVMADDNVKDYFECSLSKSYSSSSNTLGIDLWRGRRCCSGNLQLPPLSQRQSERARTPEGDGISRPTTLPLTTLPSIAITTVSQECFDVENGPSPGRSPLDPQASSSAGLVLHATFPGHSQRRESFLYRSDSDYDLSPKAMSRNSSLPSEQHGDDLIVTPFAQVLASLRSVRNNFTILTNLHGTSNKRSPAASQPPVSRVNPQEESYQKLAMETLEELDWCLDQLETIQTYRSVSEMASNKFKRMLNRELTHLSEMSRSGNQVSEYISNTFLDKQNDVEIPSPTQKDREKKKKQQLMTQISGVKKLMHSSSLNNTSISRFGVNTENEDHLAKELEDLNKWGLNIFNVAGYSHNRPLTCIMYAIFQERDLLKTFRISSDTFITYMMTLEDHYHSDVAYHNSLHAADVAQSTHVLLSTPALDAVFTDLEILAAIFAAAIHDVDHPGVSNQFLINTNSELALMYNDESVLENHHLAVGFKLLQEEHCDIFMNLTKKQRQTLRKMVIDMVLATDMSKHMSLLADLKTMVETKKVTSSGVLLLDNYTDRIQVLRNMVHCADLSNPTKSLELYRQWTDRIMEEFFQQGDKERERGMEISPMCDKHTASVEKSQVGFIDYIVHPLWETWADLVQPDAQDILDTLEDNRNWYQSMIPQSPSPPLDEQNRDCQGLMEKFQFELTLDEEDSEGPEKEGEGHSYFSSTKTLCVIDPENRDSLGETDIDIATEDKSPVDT
# Method in brief: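 HEK293 ACTOne cells with CNG channel (1000/well), endogenous PDE4; membrane potential dye, compounds up to 22.9 uM final. Fluorescence Ex 535/Em 590; RO 20-1724 (100 uM final) as reference.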
# [16] = biological target: Cytochrome P450 2C19 (Homo sapiens) (UniProt P33261); test: qHTS Assay for Inhibitors and Substrates of Cytochrome P450 2C19 (AID 899); also: potency is read from the fitted curve at half-maximal effect; nearly all actives have a fitted effect of over 60% in size
# Chain of Cytochrome P450 2C19 (Homo sapiens) (P33261 whole entry, looked up): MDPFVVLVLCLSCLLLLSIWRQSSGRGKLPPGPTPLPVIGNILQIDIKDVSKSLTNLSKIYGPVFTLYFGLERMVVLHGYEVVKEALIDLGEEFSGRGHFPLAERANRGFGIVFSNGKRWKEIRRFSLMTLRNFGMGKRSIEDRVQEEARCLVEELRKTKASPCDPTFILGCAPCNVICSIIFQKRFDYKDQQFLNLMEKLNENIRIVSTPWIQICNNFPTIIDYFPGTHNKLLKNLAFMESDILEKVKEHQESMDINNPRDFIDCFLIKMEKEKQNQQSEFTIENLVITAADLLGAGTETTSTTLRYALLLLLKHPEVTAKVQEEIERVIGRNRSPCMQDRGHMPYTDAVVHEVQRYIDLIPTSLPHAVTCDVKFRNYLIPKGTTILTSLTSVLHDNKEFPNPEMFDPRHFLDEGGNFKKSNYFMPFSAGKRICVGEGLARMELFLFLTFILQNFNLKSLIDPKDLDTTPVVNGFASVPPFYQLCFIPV
# Method in brief: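 Human CYP2C19 (5nM) with Luciferin-H EGE at 10uM (its KM) in 50mM KPO4 was preincubated with compound for 10 min at 37C. NADPH regeneration started a 60 min 37C reaction. Luciferin was read by luminescence, normalized to 57uM ketoconazole.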
# [17] = biological target: Dual specificity protein kinase CLK4 (Homo sapiens) (UniProt Q9HAZ1); test: qHTS Assay for Inhibitors of CDC-like Kinase 4 (ADP-Glo Assay) (AID 1771); also: nearly all actives have a fitted effect of over 70% in size; also: potency is read from the fitted curve at half-maximal effect
# Method in brief: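 25 nM Clk4, 100 uM RS peptide, 1 uM ATP (final); 2 mM MgCl2, 0.5 mM EGTA, 2.5 mM DTT, 0.01% Triton X-100; 1 hr RT. ADP-Glo readout: ATP depletion 45 min, conversion/luciferase 30 min, luminescence.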
# [18] = qHTS Assay for Identification of Small Molecule Agonists for Hypoxia Response Element Signaling Pathway (AID 914; active = well fitted activation curve with a large enough effect in the signal ratio, with a control signal flat, not every such curve was filed as active; the % refers to the signal ratio; also: potency is read from the fitted curve at half-maximal effect); conditions: ME-180 (cervical carcinoma) HRE-bla reporter, beta-lactamase ratio, CoCl2, 17 h; activation: stronger effect = higher value
# Method in brief: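 Compounds in a titration series were added to ME-180 reporter cells alongside an EC50 level of CoCl2. After 17 hours, beta-lactamase activity was read as the 460nm/530nm emission ratio of CCF4, giving AC50 values.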
Compound,"activity change, negative = inhibition [1] [%]",Potency [2],"activity change, negative = inhibition [3] [%]","activity, negative = inhibition [4] [%]",Potency [5] [µM],Potency [6] [µM],Potency [7],Potency [8],Potency [9],Potency [10],Potency [11],Potency [12],outcome [13],Potency [14] [µM],Potency [15],Potency [16],Potency [17],Potency [18]
Cc1noc(C)c1-c1nc(Nc2ccccc2)c2ccccc2n1,-13.6,0.251 µM (active),-11.8,-8.68,> 46,> 46,inactive,6.31 µM (active),inactive,inactive,inactive,inactive,inactive,–,–,–,–,–
Cc1nc2cnc(Oc3ccccc3)nc2n(C2CC2)c1=O,-5.18,–,-1.18,-14.1,> 9.22,> 46,inactive,–,inactive,inactive,inactive,inactive,inactive,> 11.4,inactive,–,–,–
CCNc1ncc2nc(-c3ccc(Cl)cc3)c(=O)n(-c3ccc(OC)cc3)c2n1,–,–,–,–,–,> 46,–,–,–,inactive,inactive,inactive,inactive,> 11.4,inactive,–,–,–
CCNc1ncc2nc(-c3ccc(Cl)cc3)c(=O)n(C)c2n1,23.6,0.398 µM (active),20,–,> 9.22,> 46,inactive,–,–,inactive,inactive,inactive,inactive,–,–,–,–,–
COc1ccc2[nH]cc(CCNc3cc(-c4ccc(C(=O)N(C)C)cc4)ncn3)c2c1,-10.4,20 µM (active),0.0562,-10.6,> 46,> 46,inactive,6.31 µM (active),inactive,10 µM (active),–,inactive,inactive,> 11.4,inactive,–,–,–
CN(C)C(=O)c1ccc(-c2ccc3ncnc(NCc4ccccc4)c3c2)cc1,–,15.8 µM (active),13,7.31,> 46,> 46,inactive,–,inactive,inactive,inactive,inactive,inactive,> 11.4,–,–,–,–
O=c1c(-c2cccc(Cl)c2)nc2cncnc2n1-c1ccccc1,-18.9,2 µM (active),9.76,0.546,> 9.22,> 46,inactive,–,inactive,inactive,inactive,inactive,inactive,–,–,–,–,–
CCNc1ncc2nc(CCc3ccccc3)c(=O)n(C[C@H]3CCCO3)c2n1,-23.9,–,-3.48,-9.11,> 9.22,> 46,inactive,–,–,inactive,inactive,inactive,inactive,–,–,–,–,–
Cc1cnc(CNc2ncncc2-c2ccccc2C)cn1,–,25.1 µM (active),-3.77,-10.5,> 46,> 46,inactive,–,inactive,inactive,inactive,inactive,inactive,> 11.4,inactive,7.94 µM (active),–,–
COCCn1c(=O)c(C)nc2cnc(OC)nc21,-9.91,–,5.14,-16.1,> 9.22,> 46,inactive,–,inactive,inactive,inactive,inactive,inactive,> 11.4,inactive,–,–,–
COc1ccccc1-c1nc(N2CCOCC2)c2ccccc2n1,-9.32,0.501 µM (active),10.4,14.3,> 46,> 46,inactive,–,inactive,–,inactive,inactive,inactive,> 11.4,–,–,20 µM (active),–
CN1CCN(c2ncc3nc(-c4cn(C)c5ccccc45)c(=O)n(-c4ccccc4)c3n2)CC1,2.43,15.8 µM (active),20,4.99,> 9.22,> 46,inactive,–,inactive,–,inactive,–,inactive,–,inactive,–,inactive,–
COc1cccc(Cn2c(=O)cnc3cnc(Nc4ccccc4)nc32)c1,-26.5,–,17.1,-29.7,> 46,> 46,inactive,–,–,–,inactive,inactive,inactive,> 11.4,inactive,–,2.24 µM (active),–
CCNc1ncc2nc(-c3ccc(F)cc3)c(=O)n(Cc3ccc(F)cc3)c2n1,–,20 µM (active),18.8,–,> 9.22,> 46,inactive,–,–,inactive,–,–,inactive,> 11.4,inactive,–,–,1.58 µM (active)
